The supplement of paper PMC6555819

What was measured:
Test in all cases: PBM binding z-score (relative to random genomic background probes); higher = stronger binding; sequences stand for … in GC…GCGATTGACAGCGTAGAATGAAGG
[1] = tested on: FXR:RXRa (NR concentration 270 nM, RXRa partner concentration 90 nM)
Method in brief: (§1)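 Ligand-free nuclear receptor dimers were bound for 1 h to custom Agilent 4×180K protein-binding microarrays. Detection used antibodies against each partner (one per run). Binding z-scores rest on regression-normalized fluorescence, with random background probes as the reference.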

[2] = tested on: LXRa:RXRa (NR concentration 270 nM, RXRa partner concentration 90 nM)
Method in brief: as §1

[3] = tested on: LXRa homodimer (NR concentration 270 nM)
Method in brief: as §1

[4] = tested on: LXRb:RXRa (NR concentration 270 nM, RXRa partner concentration 90 nM)
Method in brief: as §1

[5] = tested on: LXRb homodimer (NR concentration 270 nM)
Method in brief: as §1

[6] = tested on: PPARa:RXRa (NR concentration 270 nM, RXRa partner concentration 90 nM)
Method in brief: as §1

[7] = tested on: PPARg:RXRa (NR concentration 180 nM, RXRa partner concentration 90 nM)
Method in brief: as §1

[8] = tested on: PPARg:RXRa 270nM:90nM, anti-RXR (NR concentration 270 nM, RXRa partner concentration 90 nM)
Method in brief: as §1

[9] = tested on: PPARg:RXRa 30nM:10nM, anti-RXR (NR concentration 30 nM, RXRa partner concentration 10 nM)
Method in brief: as §1

[10] = tested on: PPARg:RXRa 90nM:30nM, anti-RXR (NR concentration 90 nM, RXRa partner concentration 30 nM)
Method in brief: as §1

[11] = tested on: PPARg:RXRa DBDmut IVT, anti-RXR (DBD mutation: RXRa K156A/R161A, NR concentration 270 nM, RXRa partner concentration 90 nM)
Method in brief: as §1

[12] = tested on: PPARg:RXRa IVT, anti-PPARg (NR concentration 270 nM, RXRa partner concentration 90 nM)
Method in brief: as §1

[13] = tested on: PPARg DBDmut:RXRa IVT, anti-PPARg (DBD mutation: PPARg1 K132A/R137A, NR concentration 270 nM, RXRa partner concentration 90 nM)
Method in brief: as §1

[14] = tested on: PPARg DBDmut IVT, anti-PPARg (DBD mutation: PPARg1 K132A/R137A, NR concentration 270 nM)
Method in brief: as §1

[15] = tested on: PPARg homodimer (NR concentration 180 nM)
Method in brief: as §1

[16] = tested on: PXR:RXRa (NR concentration 270 nM, RXRa partner concentration 90 nM)
Method in brief: as §1

[17] = tested on: PXR homodimer (NR concentration 270 nM)
Method in brief: as §1

[18] = tested on: RARa:RXR (NR concentration 270 nM, RXRa partner concentration 90 nM)
Method in brief: as §1

[19] = tested on: RARa homodimer (NR concentration 270 nM)
Method in brief: as §1

[20] = tested on: RARb:RXRa (NR concentration 270 nM, RXRa partner concentration 90 nM)
Method in brief: as §1

Sequence | PBM binding z-score [1] | PBM binding z-score [2] | PBM binding z-score [3] | PBM binding z-score [4] | PBM binding z-score [5] | PBM binding z-score [6] | PBM binding z-score [7] | PBM binding z-score [8] | PBM binding z-score [9] | PBM binding z-score [10] | PBM binding z-score [11] | PBM binding z-score [12] | PBM binding z-score [13] | PBM binding z-score [14] | PBM binding z-score [15] | PBM binding z-score [16] | PBM binding z-score [17] | PBM binding z-score [18] | PBM binding z-score [19] | PBM binding z-score [20]
CAAACTAGGTCACGAAGGGTCAAAGTCGAATGAC | 7.24 | 7.09 | 4.6 | 6.6 | 1.09 | 6.41 | 10.1 | 7.95 | 7.11 | 8.2 | 8.44 | 9.09 | 5.43 | 4.14 | 6.07 | 6.48 | 1 | 7.14 | 2.56 | 5.29
ACTAGCAGGCCAAGTTTAGGTCACTCAAACAAAG | 0.818 | 0.384 | 0.281 | 0.929 | -0.282 | 1.6 | 0.288 | 0.528 | -0.151 | 0.000314 | 0.729 | 1.54 | -0.154 | -0.113 | 0.824 | 0.86 | 0.177 | 1.7 | -0.431 | 2.33
ACTATTAGTGGAGACGAGGGCAACCGATAGGTTG | 0.0192 | -0.21 | -0.488 | -0.347 | -0.31 | -0.00529 | 0.674 | 0.335 | -0.0792 | 0.232 | -0.144 | 0.852 | 0.383 | 0.735 | -0.247 | 0.218 | 0.0964 | 0.0871 | 0.227 | 0.779
ACAGACAGGTGAGTGAAGGTAACACAGCTGGACG | 0.433 | 0.227 | -0.295 | -0.073 | -0.319 | 0.307 | 1.16 | 0.43 | 0.00598 | 0.0299 | 0.662 | 0.632 | 0.226 | -0.221 | 0.391 | -0.00194 | 0.205 | 0.574 | 0.248 | 0.597
CGAACTAGGTCAGAACCGGACAGTGAAGGATGAT | 0.841 | 0.508 | -0.0192 | 0.198 | -0.379 | 2.72 | 4.56 | 4.31 | 1.5 | 3.4 | 7.36 | 7.01 | 0.829 | -0.265 | 0.564 | 0.339 | -0.0754 | 0.679 | -0.208 | 2.85
CCTATTAGTTGACCAGAAGGGCAACCGAAGCTCG | 0.545 | 0.559 | 0.36 | 0.332 | 0.735 | 0.431 | 0.395 | 0.467 | -0.116 | 0.177 | 0.319 | 0.518 | -0.0786 | 0.481 | 1.64 | 0.463 | 0.906 | 0.452 | 2.07 | 1.61
ATACCTAGGTGATCGTGAGGTCGTTGATACTAAC | 1.53 | 1.12 | 0.563 | 1.35 | 0.0825 | 1.55 | 0.632 | 0.766 | 0.387 | 0.954 | 1.24 | 1.46 | 0.324 | 0.924 | 0.783 | 2.64 | 2 | 2.04 | 0.311 | 1.09
TCTTGTAGATCAACAGGAGGTTAAGGAAGATCGA | 0.186 | 0.637 | -0.0408 | 0.484 | -0.341 | 1.24 | 0.0349 | 1.22 | 2.48 | 1.68 | 1.4 | 0.448 | 1.51 | 0.495 | 0.156 | 0.485 | -0.267 | 0.702 | 0.0704 | 0.516
TCGAGTAGGTTAGGGGCATTAAGAATGGCGTCGA | 0.466 | 0.479 | -0.184 | 0.739 | -0.27 | 1.34 | 1.07 | 2.13 | 1.32 | 1.98 | 2.21 | 1.23 | -0.687 | -1.11 | 0.475 | 0.596 | 0.671 | 0.713 | -0.193 | 1.04
ACTCGGAGGACAAAGGTCAGACCTACGCCAGTGA | 4.44 | 4.05 | 2.02 | 3.64 | 0.528 | 4.93 | 7.6 | 6.95 | 4.94 | 6.85 | 0.683 | 3.73 | 0.128 | -0.307 | 3.27 | 4.16 | 0.401 | 5.43 | 1.5 | 4.5
AGAATGAGGTTATACGTAGATCAGGGTAGAAAGT | 2.27 | 1.96 | 0.00674 | 1.65 | 0.246 | 3.21 | 2.08 | 2.36 | 0.669 | 1.22 | 4.24 | 2.33 | 1.07 | 0.356 | 1.01 | 1.35 | 0.929 | 1.86 | 0.591 | 1.59
TAGCCTCGGTCATGGGCCAGTATACCACGCGAAC | 0.333 | 0.687 | 0.0533 | -0.073 | -0.572 | 0.143 | 0.374 | 0.188 | -0.674 | -0.0831 | -0.58 | 0.53 | -0.301 | -1 | -0.0918 | -0.176 | -0.497 | 0.0375 | -0.653 | 2.42
TGTCAAAGTTCAAAGGTAACGTAAGTATCCACAC | 6.82 | 6.64 | 4.55 | 4.83 | 2.02 | 5.9 | 8.46 | 7.64 | 5.11 | 7.32 | 0.64 | 4.66 | 1.24 | 1.15 | 2.16 | 5.77 | 3.43 | 6.45 | 0.967 | 5.11
GATACAGGGTCAGCTAGAGGCCAGAGAATGGAAA | 4.74 | 2.83 | -0.346 | 2.73 | -0.535 | 4.65 | 3.8 | 3.53 | 1.08 | 2.59 | 1.5 | 2.31 | 0.246 | -1.1 | 2.84 | 3.34 | 0.000802 | 4.73 | 0.734 | 4.34
CCTTACGGGTCAAGTTTATAGCACGGGTGGTACG | 6.15 | 4.11 | 0.444 | 3.48 | 0.604 | 5.14 | 4.2 | 4.22 | 1.91 | 3.06 | 2.03 | 3.32 | 1.11 | -0.333 | 4.02 | 3.89 | 0.698 | 4.34 | 1.46 | 4.19
AGTCAAAGTTCAATAGGTAACGTAAGATTCAGCT | 5.27 | 5.09 | 3.45 | 3.08 | 1.59 | 4.37 | 5.82 | 5.74 | 2.88 | 4.97 | 1.07 | 3.4 | 1.2 | 1.2 | 2.73 | 4.19 | 3.15 | 3.34 | 1.83 | 4.8
TGAATGAGGTTATAAGATCAGGGCACGTTGCAAA | 1.49 | 1.49 | 0.117 | 1.32 | 0.0684 | 2.9 | 1.62 | 1.95 | 0.914 | 1.63 | 1.2 | 2.64 | 0.65 | 0.308 | 0.364 | 1.19 | -0.152 | 1.77 | 0.42 | 1.48
CGTCCGAGGTCAGAGAGGTCAGTGAATGCCGAGT | 6.42 | 5.78 | 3.42 | 5.43 | 0.406 | 5.62 | 4.63 | 5.26 | 2 | 4.02 | 3.24 | 4.09 | -0.171 | -0.203 | 4.74 | 6.53 | 12.4 | 5.71 | 0.718 | 5.23
